# Experiments:
# Experiment in all cases: PBM binding z-score (relative to random genomic background probes); higher = stronger binding; sequences stand for … in GC…GCGATTGACAGCGTAGAATGAAGG
# [1] = system: FXR:RXRa (NR concentration 270 nM, RXRa partner concentration 90 nM)
# Method in brief: (§1)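 Ligand-free nuclear receptor dimers were applied to custom Agilent 4×180K protein-binding microarrays whose double-stranded probes carried direct-repeat seeds, single-nucleotide variants, half-site ablations and random human genomic background sequences in 34-nt variable regions. Incubation lasted 1 h. Binding z-scores were computed against the random background probes from regression-normalized fluorescence.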
# [2] = system: LXRa:RXRa (NR concentration 270 nM, RXRa partner concentration 90 nM)
# Method in brief: as §1
# [3] = system: LXRa homodimer (NR concentration 270 nM)
# Method in brief: as §1
# [4] = system: LXRb:RXRa (NR concentration 270 nM, RXRa partner concentration 90 nM)
# Method in brief: as §1
# [5] = system: LXRb homodimer (NR concentration 270 nM)
# Method in brief: as §1
# [6] = system: PPARa:RXRa (NR concentration 270 nM, RXRa partner concentration 90 nM)
# Method in brief: as §1
# [7] = system: PPARg:RXRa (NR concentration 180 nM, RXRa partner concentration 90 nM)
# Method in brief: as §1
# [8] = system: PPARg:RXRa 270nM:90nM, anti-RXR (NR concentration 270 nM, RXRa partner concentration 90 nM)
# Method in brief: as §1
# [9] = system: PPARg:RXRa 30nM:10nM, anti-RXR (NR concentration 30 nM, RXRa partner concentration 10 nM)
# Method in brief: as §1
# [10] = system: PPARg:RXRa 90nM:30nM, anti-RXR (NR concentration 90 nM, RXRa partner concentration 30 nM)
# Method in brief: as §1
# [11] = system: PPARg:RXRa DBDmut IVT, anti-RXR (DBD mutation: RXRa K156A/R161A, NR concentration 270 nM, RXRa partner concentration 90 nM)
# Method in brief: as §1
# [12] = system: PPARg:RXRa IVT, anti-PPARg (NR concentration 270 nM, RXRa partner concentration 90 nM)
# Method in brief: as §1
# [13] = system: PPARg DBDmut:RXRa IVT, anti-PPARg (DBD mutation: PPARg1 K132A/R137A, NR concentration 270 nM, RXRa partner concentration 90 nM)
# Method in brief: as §1
# [14] = system: PPARg DBDmut IVT, anti-PPARg (DBD mutation: PPARg1 K132A/R137A, NR concentration 270 nM)
# Method in brief: as §1
# [15] = system: PPARg homodimer (NR concentration 180 nM)
# Method in brief: as §1
# [16] = system: PXR:RXRa (NR concentration 270 nM, RXRa partner concentration 90 nM)
# Method in brief: as §1
# [17] = system: PXR homodimer (NR concentration 270 nM)
# Method in brief: as §1
# [18] = system: RARa:RXR (NR concentration 270 nM, RXRa partner concentration 90 nM)
# Method in brief: as §1
# [19] = system: RARa homodimer (NR concentration 270 nM)
# Method in brief: as §1
# [20] = system: RARb:RXRa (NR concentration 270 nM, RXRa partner concentration 90 nM)
# Method in brief: as §1
Sequence,PBM binding z-score [1],PBM binding z-score [2],PBM binding z-score [3],PBM binding z-score [4],PBM binding z-score [5],PBM binding z-score [6],PBM binding z-score [7],PBM binding z-score [8],PBM binding z-score [9],PBM binding z-score [10],PBM binding z-score [11],PBM binding z-score [12],PBM binding z-score [13],PBM binding z-score [14],PBM binding z-score [15],PBM binding z-score [16],PBM binding z-score [17],PBM binding z-score [18],PBM binding z-score [19],PBM binding z-score [20]
TCTAGTTGGTCAATGGTCACACACTCGAAATGCG,0.812,0.861,0.28,0.966,0.461,1.74,2.89,4.7,4.08,4.79,2.15,2.54,0.677,1.19,1.32,0.698,-0.0663,0.893,0.846,1.62
GCTGCTAGGTCAGGTTGTTCAGCTAACGGGTACG,1.07,0.82,-0.00729,0.433,-0.427,1.29,0.414,1.18,-0.403,0.471,3.24,2.3,0.0355,-0.699,0.293,0.34,-0.306,0.883,-0.985,3.15
GTATCAAGGTGAATAGGTCGTTGATGAGTAGGCG,0.903,1.1,0.272,0.689,0.229,2.65,2.43,2.76,1.16,2.08,3.31,4.02,1.21,0.758,1.45,0.996,0.271,2.01,0.786,2.14
ACTAGCAGGCCAAGATTGGGTCACTCAAACAAAG,-0.0447,-0.288,-0.493,0.338,-0.861,1.33,0.272,0.402,-0.526,-0.361,0.594,1.6,-0.903,-0.363,0.0638,0.192,-0.441,0.988,-0.597,1.47
CCTGGTAGGTCATGGTCAGCTAATCTACAGTATG,3.94,3.15,0.527,2.3,0.0201,4.05,4.22,4.12,1.32,3.01,4.25,5.18,0.295,0.552,1.94,2.02,-0.0799,2.83,0.611,3.81
CCTCGGAGGACAGAAGTTCAGAGCTGTCCGCTTT,-0.0968,0.116,-0.259,-0.479,-0.948,-0.198,-0.643,-0.616,-1.24,-0.788,-0.783,-0.951,-1.61,-1.82,-0.0548,0.556,-0.104,-0.223,-0.677,1.59
CGTCAAAGTTCAAAGTAACGTAACAGAAAGCAGC,6.87,6.57,4.32,4.01,2.75,4.91,4.43,5.36,2.18,4.17,0.465,1.58,1.23,1.35,3.3,4.68,3.73,3.43,1.73,4.9
ATATGTAGGTTAAGGGTCATTCAAGTTGGTTCGC,5.1,5.2,2.81,4.68,1.33,6.53,11.5,9.66,9.8,10.8,7.49,7.7,1.56,1.82,3.15,5.92,1.73,5.73,1.9,3.79
CCAGACAGGTGAAAGGTAACTCGGTCTGGTACGC,0.495,0.577,-0.368,0.702,-0.561,3.46,5.96,5.52,4.56,6.21,2.3,2.9,-0.38,-1.24,0.981,0.75,-0.111,1.77,0.392,1.2
TCATATAGGCAAAAGGTGAAAGTCGGTGTGGTAA,1.44,1.54,-0.253,1.6,-0.167,4.76,7.39,6.76,6.88,8.15,3.66,3.79,0.358,-0.517,1.39,1.27,0.0545,1.81,0.897,1.81
CCTCGGAGGACAGAACGTCAGAGCTGTCCGCTTT,-0.455,-0.498,-0.707,-1.16,-1.1,-1.32,-0.391,-1.32,-1.28,-1.56,-0.575,-0.846,-2.12,-1.43,-1.05,-1.12,-0.765,-1.04,-0.587,0.103
GGAACGAGGGCAAGTTGATCGCAGAGTTTGATGG,0.747,0.257,-0.518,0.128,-0.392,1.6,0.859,0.878,-0.211,0.517,3.49,2.88,0.162,-0.887,-0.254,0.576,-0.0478,0.607,-0.361,2.51
CCTCGGAGGACAACAGGTGGTCAGAGCTGCCAGA,-0.329,-0.519,-0.443,-0.782,-1.09,-0.623,-0.311,-0.79,-1.45,-1.37,-0.455,-0.616,-2.74,-2.26,-0.317,-0.667,-0.589,-0.583,-0.066,1.04
ACAGACAGGTGAGTGAAGTTAACTCAGCTGGACG,-0.59,-0.611,-0.779,-0.663,-0.63,-0.341,0.529,-0.616,-0.371,-0.832,0.505,0.404,-0.391,-0.406,-0.447,-0.325,-0.705,-0.744,-0.259,0.258
TCTTGTAGATCAAGCAGGTTTAGAAAGCCTGAGT,0.0311,0.0459,-0.387,-0.134,-0.464,0.137,-0.639,0.91,2.24,1.35,1.37,0.0829,-0.44,0.305,-0.478,0.273,-0.0713,-0.152,-0.252,-0.191
CAGCCTAGGTCAGGGCCAGTTTAGGAGGAACGTT,2.04,1.26,-0.426,0.837,-1.02,2.13,0.55,0.962,-0.489,0.124,1.5,1.79,-1.02,-1.5,0.437,1.03,-0.16,1.32,-0.133,3.41
TCTCGAAGGACACGAAAGGTCAGAGCTCGACATC,2.94,3.47,2.63,3.26,0.0129,3.58,1.59,3.13,3.42,3.16,2.34,1.64,0.0703,0.551,1.75,3.79,0.247,4.04,0.683,4.23
AGAATGAGGTTTCCAAAGATCAGGGAAACGCTTG,-0.506,-0.535,-0.424,-0.463,-0.489,-0.139,0.377,-0.265,-0.17,-0.215,0.298,-0.0805,0.256,0.153,-0.417,-0.387,-0.601,-0.144,-0.745,-0.151
CGTCCCAGGTCAGAGAGGTCAGTGAATGCCGAGT,4.31,4.12,2.6,3.58,0.209,3.75,2.21,2.76,0.0256,1.76,1.78,2.54,-0.171,-0.892,3.01,5.38,10.2,4.83,0.426,4.48
TTACCAAGGTGAGCTGGGGTCGTTGATCCAACTC,0.996,0.819,-0.542,1.37,-0.609,2.37,0.431,1.19,-0.099,0.415,0.928,2.07,-0.594,-0.348,0.0514,4.52,0.268,2.72,-0.868,1.55
TCTTTTAGATCAAAGGTTAAGAAAGCCGAAGCCT,1.68,2.05,0.26,2.19,0.802,4.08,6.36,6.92,6.34,7.4,2.09,3.01,1.08,1.12,1.05,2.05,0.154,2.88,0.435,2.07
TCTAGTTGGTCAAGGAGGTCACACACGACGGGTA,3.04,3.16,1.88,3.23,0.53,3.73,2.59,3.56,3.6,3.39,2.22,3.77,0.973,1.49,2.56,4.22,1.23,4.22,1.46,3.47
GCTATTAGTTGAAAGGGCAAGCGAATGATTCTCG,0.532,0.54,-0.0155,0.379,-0.106,2.13,2.5,4.12,2.04,4.08,0.45,0.54,-0.251,0.055,1.28,0.469,0.0641,1.19,0.795,1.94
ACTAGCAGGCCAAGTTTGGGTAACTCAAACAAAG,-0.442,-0.634,-0.575,-0.304,-0.8,-0.339,-0.414,-0.541,-0.687,-0.687,0.555,0.362,-0.71,-1.1,-0.788,-0.378,-0.687,-0.383,-0.573,0.143
CAAACTAGGGCAAAGGTCAAAGTCGAGCCAACCA,7.07,6.32,4.3,6.01,1.82,7.48,13.2,10.9,12.2,12.5,7.98,8.53,3.73,2.63,4.12,5.98,1.29,7.53,1.54,5.15
CGAACTAGGTCATTGACAGGACAGTCAATAGTAA,4.28,3.15,0.489,2.19,0.17,4.74,7.38,6.08,3.32,5.75,7.74,8.19,3.76,2.34,1.94,1.66,0.135,2.34,0.378,3.51
ATATGTAGGATACATCCGGGTCATTCAGGCTATG,1.21,1.31,0.653,1.61,0.399,2.9,2.14,1.77,0.797,1.28,3.21,3.86,1.63,1.37,1.25,2.39,1.38,2.42,0.161,1.2
CGTCAAAGTTCAACTAAGGTAACGTTAAGCACGC,7.22,6.43,4.8,4.26,2.3,5.14,5.07,5.53,2.21,4.37,0.539,2.1,1.06,1.28,3.26,5.84,4.4,4.54,2.15,5.22

# Reference: the supplement of paper PMC6555819
